Assay outcomes deposited in PubChem BioAssay by Sanford-Burnham Center for Chemical Genomics.
In the library only some 28% were active in any assay of this set; here they are far more common.
CYP2C9 inh = human CYP2C9 inhibition; CYP2C9 Supersomes, luciferin-H conversion, luminescence; inhibition, % at 5 µM; 96,000 compounds, 20% hits;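 active = blocking of liver enzyme CYP2C9 beyond about 50% at 5 µM, limit read from the data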
CYP2C19 activ = increases human CYP2C19 enzyme activity. P33261. recombinant CYP2C19, luciferin-H EGE luminescence; stronger effect = higher value; 0 = fully inhibited enzyme, 1 = untreated enzyme. activation factor at 5 µM. 96,000 tested, under 10 active;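 active = activation factor of at least 2 at 5 µM in the primary screen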
CYP2C9 activ = increases human cytochrome P450 2C9 activity. 96,000 compounds, 1.4% hits. recombinant CYP2C9, luciferin-H conversion, luminescence; stronger effect = higher value; factor 1 = untreated enzyme, 0 = blocked. P11712. AID 1024. activation factor at 5 µM;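 active = activation factor of 2 or more for CYP2C9 at a 5 µM dose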
CYP2C19 inh = human CYP2C19 inhibition | P33261 | inhibition, % at 5 µM | CYP2C19 Supersomes, luciferin-H EGE luminescence, 30 min | AID 778 | 96,000 compounds, 21% hits;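 active = CYP2C19 inhibition above a set limit at 5 µM in the primary screen, cut at about 50% in these data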
CD11b adhes inh = inhibitors of human CD11b/CD18 binding to fibrinogen. P05107+P11215. K562 CD11b/CD18 adhesion to fibrinogen, ATPlite luminescence; Mn2+ added to activate the integrin. inhibition, % at 10 µM. 93,000 compounds, 0.54% hits;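 active = primary inhibition of 50% or more at 10 µM, then 40% or more on retest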
Target sequence (P05107 whole entry, looked up, other chains not shown): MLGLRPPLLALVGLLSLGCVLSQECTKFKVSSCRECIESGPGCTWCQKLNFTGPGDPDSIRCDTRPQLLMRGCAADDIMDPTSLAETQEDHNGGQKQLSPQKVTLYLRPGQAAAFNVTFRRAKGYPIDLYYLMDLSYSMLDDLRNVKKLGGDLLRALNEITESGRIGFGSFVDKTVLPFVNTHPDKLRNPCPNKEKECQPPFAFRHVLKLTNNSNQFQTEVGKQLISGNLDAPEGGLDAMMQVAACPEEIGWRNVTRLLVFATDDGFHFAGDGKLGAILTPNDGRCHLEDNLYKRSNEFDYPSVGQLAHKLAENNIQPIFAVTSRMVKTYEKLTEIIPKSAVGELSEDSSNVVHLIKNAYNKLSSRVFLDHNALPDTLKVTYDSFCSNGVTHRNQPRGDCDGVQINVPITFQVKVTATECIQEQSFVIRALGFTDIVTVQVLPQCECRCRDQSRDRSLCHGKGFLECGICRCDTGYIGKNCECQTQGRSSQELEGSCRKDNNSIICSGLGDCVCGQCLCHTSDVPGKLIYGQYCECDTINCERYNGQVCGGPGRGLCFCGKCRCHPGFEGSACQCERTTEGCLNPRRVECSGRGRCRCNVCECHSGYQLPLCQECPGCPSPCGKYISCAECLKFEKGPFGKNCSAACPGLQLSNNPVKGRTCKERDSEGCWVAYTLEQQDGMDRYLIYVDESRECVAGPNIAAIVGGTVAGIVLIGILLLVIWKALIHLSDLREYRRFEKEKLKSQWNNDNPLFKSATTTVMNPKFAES
Mac1 fbg enh = increases human CD11b/CD18 adhesion to fibrinogen; 93,000 compounds, 0.07% hits; K562 CD11b/CD18 adhesion to fibrinogen, ATPlite luminescence; P05107+P11215; activation, % at 10 µM;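 active = 10 µM primary screen giving 50% or more activity, confirmed by 40% or more on retest at that dose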
Of the large screens only hits and unclear results are named; the others gave an inactive call.

Cc1ccc(NC(=O)C2CCCO2)cc1[N+](=O)[O-] (stereo unspecified)	none (no result: CYP2C9 inh, CYP2C19 activ, CYP2C9 activ, CYP2C19 inh)
COc1ccccc1C(=O)n1nc(-c2ccco2)nc1N	CYP2C19 inh 56.7
COc1ccc(CC(NC(C)=O)C(=O)NC2CCN(c3nc(C)cc(C)c3C#N)CC2)c(OC)c1 (stereo unspecified)	CYP2C9 inh 55.3, CYP2C19 inh 85.7
COn1c(C)c(C(C)=O)c2c3nonc3ccc21	CYP2C9 inh 50, CYP2C19 inh 61
O=C(CSCc1ccc(F)cc1)N1CCN(c2ccc(F)cc2)CC1	none
NC(=O)c1ccccc1NS(=O)(=O)Cc1ccc(Cl)cc1	CYP2C19 inh 66
COC(=O)C(C)Sc1nnc(-c2ccncc2)o1 (stereo unspecified)	CYP2C19 inh 89
Cc1cc(C)cc(NC(=O)c2nnn(Cc3cc(C)ccc3C)c2N)c1	CYP2C9 inh 68
COc1ccc(C)cc1S(=O)(=O)N1c2ccccc2CC1C (stereo unspecified)	CYP2C9 inh 96.1, CYP2C19 inh 95.6
COc1ccccc1C(=O)N1CCc2ccccc21	none
COc1cc(Cl)c(C)cc1NC(=O)CSc1ccc(C)cc1	none (no result: CD11b adhes inh, Mac1 fbg enh)
Cc1ccc(N(C(C)C(=O)Nc2ccc(S(=O)(=O)N3CCOCC3)cc2)S(C)(=O)=O)cc1C (stereo unspecified)	CYP2C9 inh 89.2
Cc1cccc(CSc2nnc(-c3cccs3)n2Cc2ccco2)c1	CYP2C9 inh 52.8, CYP2C19 inh 68.8 (no result: CD11b adhes inh, Mac1 fbg enh)
Fc1c(F)c(C(F)(F)F)c(F)c(F)c1N/N=C\c1cccs1	none
COc1ccc(C(C[N+](=O)[O-])c2c(-c3ccccc3)cc3ccccn23)c(OC)c1 (stereo unspecified)	CYP2C9 inh 70
S=c1[nH]nc(-c2ccc3ccccc3n2)o1	CYP2C9 inh 53.3
COc1ccc(CNC(=O)c2cnccn2)cc1	CYP2C19 inh 58
COC(=O)c1ccc(NC(=O)C(=O)N2CCCC2)cc1	none
Cc1cccc(CSc2nc3sc(C)c(C)c3c(=O)n2Cc2ccco2)c1	CYP2C9 inh 84.5
CC1(C)Cc2c(C#N)c(SCCOc3ccccc3)nc(N3CCOCC3)c2CO1	CYP2C9 inh 99, CYP2C19 inh 89
Cc1ccc(-c2nn(C)c(=O)c3ccccc23)cc1CNC(=O)c1ccco1	none
Cc1ccc(OCc2nc(-c3ccc(Cl)cc3)n[nH]2)cc1	CYP2C9 inh 94, CYP2C19 inh 95
Cn1c2c(c(=O)n(C)c1=O)CN(Cc1ccc3c(c1)OCO3)CN2	none
O=C(CSc1ccc(Cl)cc1)Nc1ccc(N2CCN(C(=O)c3ccco3)CC2)cc1	CYP2C9 inh 63.8
CC/C(=N\NC(=O)c1ccc(-c2ccccc2)cc1)C12CC3CC(CC(C3)C1)C2	CYP2C19 inh 67.1
Cn1c(=O)c2cc(S(=O)(=O)NCCC(=O)NCCC3=CCCCC3)ccc2n(C)c1=O	none
COc1cccc(CNC(=O)C2CCCN(S(=O)(=O)c3c(C)n[nH]c3C)C2)c1 (stereo unspecified)	none
COc1cccc(C2C(C(=O)c3sc(C)nc3C)=C(O)C(=O)N2CCN(C)C)c1OC (stereo unspecified)	none
CCOC(=O)c1nnn(-c2nonc2N)c1-c1ccc(OC)cc1	CYP2C9 inh 80.1, CYP2C19 inh 98.1
CCOCCN1CCN(c2c(C)c(C)nc3cc(-c4cc(OC)cc(OC)c4)nn23)CC1	CYP2C9 inh 54.1, CYP2C19 inh 86.6
CCCn1c(=S)[nH]c2cc(C(=O)N3CCCC(C(=O)OCC)C3)ccc2c1=O (stereo unspecified)	none (no result: CD11b adhes inh, Mac1 fbg enh)
O=C(CSc1n[nH]c(-c2cccs2)n1)N1CCN(S(=O)(=O)c2ccc3ccccc3c2)CC1	none
CCNc1nc(-c2ccc(Cl)cc2)cs1	none
COc1ccc(CCNC(=O)c2c(-c3ccccc3Cl)noc2C)cc1	CYP2C9 inh 68, CYP2C19 inh 80
Cc1ccc(SCc2noc(C(=O)NC(C)C)c2C(=O)O)cc1C	CYP2C9 inh 80.3 (no result: CD11b adhes inh, Mac1 fbg enh)
O=C(CCn1nc(-c2ccccc2)c2ccccc2c1=O)N1CCN(c2ccccc2)CC1	CYP2C9 inh 85, CYP2C19 inh 90
O=C(c1cc(-c2ccncc2)nc2ccc(Cl)cc12)N1CCN(C(=O)C2CCCO2)CC1 (stereo unspecified)	CYP2C9 inh 74
COCCNC(=O)C(c1ccc(F)cc1)N(CC1CCCO1)C(=O)CCC(=O)Nc1ccccn1 (stereo unspecified)	none
Cc1noc(C)c1COC(=O)CCc1nc2ccccc2s1	CYP2C19 inh 58.8
Cc1ccc(Cl)cc1N1CCN(CC(=O)NC2CCCc3ccccc32)CC1 (stereo unspecified)	none (no result: CYP2C9 inh, CYP2C19 activ, CYP2C9 activ, CYP2C19 inh)
N#Cc1c(N)nc2c3c(sc(=N)c2c1N)NC(=O)CC3c1ccccc1 (stereo unspecified)	CYP2C19 inh 72.8
O=C(NCc1cccs1)C1CCCN(S(=O)(=O)c2cccs2)C1 (stereo unspecified)	CYP2C9 inh 72
COc1ccc(-c2nc(C#N)c(NCCCN3CCOCC3)o2)cc1	none
Cc1cc(C)n2ncc(C(=O)NCc3ccc(Cl)cc3)c2n1	CYP2C19 inh 75
O=C(Nc1cc(C(F)(F)F)ccc1N1CCOCC1)c1ccccc1F	none (no result: CD11b adhes inh, Mac1 fbg enh)
CCC1(C)Cc2c(sc3nnn(CC(=O)Nc4ccccc4C)c(=O)c23)CO1 (stereo unspecified)	CYP2C19 inh 84
CC(C)CNC(=O)c1ccccc1SCC(=O)NC12CC3CC(CC(C3)C1)C2	none (no result: CYP2C9 inh, CYP2C19 activ, CYP2C9 activ, CYP2C19 inh)
CC(NC(=O)c1ccco1)C(c1cccs1)N1CCOCC1 (stereo unspecified)	CYP2C19 inh 64.3
CCOC(=O)N1CCC(c2cc(=O)n3[nH]ccc3n2)CC1	CYP2C9 inh 59.1
CCCCc1nnc(NC(=O)C(C)Sc2nc(C)cc(=O)[nH]2)s1 (stereo unspecified)	none (no result: CD11b adhes inh, Mac1 fbg enh)
CCC(C)NC(=O)C1c2cc(OC)c(OC)cc2C(=O)N(C)C1c1cccs1 (stereo unspecified)	none (no result: CD11b adhes inh, Mac1 fbg enh)
Cc1cc(NC(=O)CCCC(=O)NCc2cccs2)no1	none
CC(=O)N1c2c(cc(Br)cc2S(=O)(=O)N2CCOCC2)CC1C (stereo unspecified)	none
N#Cc1cn(-c2ccccc2)nc1C(=O)c1ccccc1	CYP2C19 inh 50
COc1cccc(NC(=O)C2C3C=CC(O3)C2C(=O)NCc2cccnc2)c1 (stereo unspecified)	none
COC(=O)c1cccc(C(=O)Nc2ccc(C)cc2Br)n1	CYP2C9 inh 54.5
COc1ccc(OC)c(S(=O)(=O)N2CCC(C(=O)Nc3cc(C)ccc3C)CC2)c1	none
Cc1[nH]n(-c2ccccc2)c(=O)c1C1(C(F)(F)F)C(=O)N(c2ccccc2)C2=C1C(=O)CC(C)(C)C2 (stereo unspecified)	CYP2C9 inh 73.2
Cc1ccccc1NC(=S)NNc1ncc(C(F)(F)F)cc1Cl	CYP2C19 inh 76.7
CC(O)Cc1nsc(NC(=O)c2ccc(Br)o2)n1 (stereo unspecified)	none
CCCSc1nnc(-c2cnn(-c3ccccc3)c2-n2cccc2)n1C	none
